An excerpt weighted towards active compounds, which were near 1.5% of everything screened.
CRFR2-BP antag – CRF-BP/CRF-R2 complex antagonism | HEK293 CRF-R2/CRF-BP, CRF-induced calcium fluorescence | inhibition, % at 11.8 µM | hit rate 0.59% among 350,000;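 active means inhibition of the ligand-induced calcium signal above about 50% at the single tested concentration, limit read from the data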
cardiac RTF act – increases calcium sensitivity of human cardiac regulated thin filaments. IANBD-labeled TnC RTF fluorescence at EC20 calcium; 0% EC20 calcium, 100% full calcium. P19429+P45379. hit rate 0.24% among 340,000. activation, % at 7.2 µM;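 active means activation above the mean over all tested compounds plus 3 SD, cut at about 30% in these data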;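 further: rise in fluorescence read as greater calcium sensitivity of cardiac thin filaments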
Cardiac RTF inh – cardiac RTF calcium desensitization; inhibition, % at 7.15 µM; hit rate 0.12% among 340,000; P19429+P45379; AID 493244; IANBD-labeled cardiac RTF, Ca2+ fluorescence;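 active means inhibition above the mean inhibition of all tested compounds plus 3 SD, cut at about 17% in these data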;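 further: assay run at fixed EC70 calcium of 1.6 mM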
CRFR2-BP ag – agonists of human CRF-binding protein/CRF-R2 receptor complex | activation, % at 13.2 µM | hit rate 0.46% among 350,000 | AID 588473 | HEK293 CRF-R2/CRF-BP, calcium dye fluorescence (FLIPR); percent of saturating CRF peptide response;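 active means activation of at least 50%, plus an integration ratio under a set limit after plate pattern correction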;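 further: plate controls were neutral control wells without compound for no effect and CRF at EC100 for full effect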
IDE act – boosts human insulin-degrading enzyme activity in HEK cells. P14735. FAbeta-B cleavage, fluorescence polarization; 0% vehicle, 100% cell-free pure enzyme wells. activation, % at 5.96 µM. hit rate 0.073% among 340,000. AID 493087;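 active means activation above the mean of all tested compounds plus 3 SD, set per screening campaign, cut at about 17% in these data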
IDE cell inh – inhibits human insulin-degrading enzyme in HEK cells | inhibition, % at 5.59 µM | hit rate 0.41% among 320,000 | FAbetaB cleavage, fluorescence polarization | AID 434962;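 active means percent inhibition above the average of all tested compounds plus 3 SD, set per screening campaign, cut at about 16% in these data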;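 further: IDE supplied by intact live HEK cells; FP after avidin binding of uncleaved biotin substrate so inhibition keeps polarization high; 0% = DMSO wells and 100% = 60 µM reference IDE inhibitor Ii1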
IDE cell inh cf – confirmation of human insulin-degrading enzyme inhibitors in cells; inhibition, % at 5.59 µM; hit rate 51% among 1,200; shares compounds with IDE cell inh; HEK cells, FAbetaB cleavage, fluorescence polarization;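 active means mean inhibition across triplicate wells above the cutoff set by the earlier primary insulin-degrading enzyme screen, cut at about 16% in these data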;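 further: 0% = DMSO wells and 100% = 60 µM reference IDE inhibitor Ii1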
HEK293 tox – HEK cell cytotoxicity, counter-screen for IDE inhibitors | inhibition, % at 5.59 µM | HEK293 cytotoxicity, ATP luminescence | AID 449730 | hit rate 28% among 1,200 | shares compounds with IDE cell inh; in the data active means inhibition above about 22%;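 further: 0% = vehicle wells and 100% = reference cytotoxic drug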
* hit, by the source's call; · = no result given.

SMILES | CRFR2-BP antag | cardiac RTF act | Cardiac RTF inh | CRFR2-BP ag | IDE act | IDE cell inh | IDE cell inh cf | HEK293 tox
COC(=O)c1cc(Sc2cccc(Cl)c2Cl)ccn1 | -4 | 9 | -2 | -3 | -14 | 19* | 0 | 12
CCCCN(C(=O)COC(=O)c1ccc(C=O)cc1)c1c(N)n(CCC)c(=O)[nH]c1=O | -16 | -2 | -6 | 12 | 1 | -1 | · | ·
CN(CCc1ccccc1)C(=O)CC1C(=O)NCCN1Cc1ccccn1 (stereo unspecified) | -4 | · | · | 5 | · | · | · | ·
CC(=O)c1cccc(CN(C)CC2CCCN(CCc3ccccc3C)C2)c1 (stereo unspecified) | -11 | -2 | -6 | 4 | -1 | · | · | ·
c1ccc(C(c2ccccn2)c2ccccn2)cc1 | 29 | -6 | -3 | -1 | -7 | 17* | 3 | 9
CCn1c(COc2ccc(C)cc2)nnc1SCC(=O)C(C)(C)C | 17 | 0 | -8 | -1 | -5 | 2 | · | ·
Cn1cc(C2=C(c3ccc(Cl)cc3Cl)C(=O)NC2=O)c2ccccc21 | -156 | 47* | -50 | 144* | -56 | 33* | 60* | -1
CCC(CO)[n+]1c(C)cc(/C=C2\Sc3ccccc3N2Cc2ccccc2)cc1C (stereo unspecified) | -103 | 40* | -23 | 77* | -37 | 43* | 54* | 100*
CC(=O)Oc1c(-c2ccc(Br)o2)oc2ccccc2c1=O | -35 | -6 | -5 | 14 | -55 | 57* | 74* | 13
CCC(=O)Nc1nc2ccc(NC(C)=O)cc2s1 | -4 | -4 | -2 | 1 | -1 | 4 | · | ·
COc1ccc2c(n1)Sc1nc3ccccc3nc1N2 | -189 | 30* | -59 | 228* | -35 | 28* | 55* | 12
Oc1c(C=NCc2ccccc2)sc2ccccc12 | -5 | -3 | 0 | -1 | -3 | 9 | · | ·
CC(=O)Nc1cccc(C(=O)/C=C/c2ccc(/C=C/C(=O)c3cccc(NC(C)=O)c3)cc2)c1 | · | · | · | · | · | -1 | · | ·
COc1cc(/C=C(\C#N)c2[nH]nc(N)c2C#N)cc(OC)c1O | -22 | 0 | -12 | 18 | -73 | 84* | 166* | 9
NS(=O)(=O)c1cccc(NS(=O)(=O)c2cccc(C(F)(F)F)c2)c1 | -7 | -1 | -1 | 0 | 5 | -1 | · | ·
S=C(Nc1ccc2c(c1)OCO2)N1CCN(Cc2ccco2)CC1 | -2 | 1 | -14 | 1 | 3 | 6 | · | ·
O=S(=O)(c1ccc(NC2CCCc3ccccc32)nc1)N1CCOCC1 (stereo unspecified) | 9 | 0 | -2 | 0 | -3 | 19* | 7 | 12
CCN1/C(=C\C=C2\C(=O)N(c3ccccc3)C(=S)N2C)Sc2ccccc21 | -11 | 7 | -6 | -2 | 1 | · | · | ·
CC(=Nc1ccc(O)cc1)c1sc2ccccc2c1O | -21 | 14 | -26 | 27 | -28 | 27* | 35* | 19
COc1ccc2nc(Nc3sc4c(c3C(N)=O)CCCC4)sc2c1 | -24 | -2 | 2 | 9 | -13 | 20* | 2 | 8
CCOc1ccc(CCNC(=O)C2CCCN(S(=O)(=O)N3CC(C)CC(C)C3)C2)cc1OCC (stereo unspecified) | 10 | -5 | 4 | -1 | 6 | -1 | · | ·
O=C(COC(=O)C1(c2ccccc2F)CCCC1)NCc1ccc2c(c1)OCO2 | 9 | -3 | 2 | 0 | 4 | -3 | · | ·
CCOC(=O)c1sc(Nc2nc3c(OC)cccc3s2)nc1C | · | -2 | -32 | · | -7 | 17* | 7 | 12
Cn1cccc1/C=C1\SC(=S)N(CC(=O)O)C1=O | 0 | 28 | -24 | 2 | -1 | -5 | · | ·
C=C1CCC[C@]2(C)C[C@H]3OC(=O)C(CNC(CC)CO)[C@H]3CC12 (stereo partly specified) | -3 | -1 | -12 | 2 | 2 | 3 | · | ·
SMILES | CRFR2-BP antag | cardiac RTF act | Cardiac RTF inh | CRFR2-BP ag | IDE act | IDE cell inh | IDE cell inh cf | HEK293 tox
CCCCCCN1C=C/C(=C\C=C(C#N)C#N)c2ccccc21 | 8 | 0 | 0 | -4 | 2 | 4 | · | ·
CCCC(=O)N1CCN(c2nc3ccc(Br)cc3s2)CC1 | -3 | -5 | -3 | 0 | -9 | 15 | · | ·
Cc1cccc(N2CCN(C(=O)c3cccc(N4CCCC4=O)c3)CC2)c1C | 38 | 3 | 9 | -1 | -18 | 19* | 12 | 12
CC(=O)NCC(=O)NNC1CC(=O)N(c2cccc(Cl)c2)C1=O (stereo unspecified) | 12 | 2 | 3 | -1 | 6 | -4 | · | ·
Cc1ccc(S(=O)(=O)Nc2ccccc2C(=O)Nc2nc(-c3ccc(F)cc3)cs2)cc1 | 77* | -11 | -4 | 22 | 3 | -3 | · | ·
CS(=O)(=O)c1cccc(C(=O)Nc2ccc(-c3nc4ccccc4[nH]3)cc2)c1 | -17 | -2 | 0 | 1 | -17 | 28* | 8 | 36*
COc1ccc(OCC(=O)C2CC2)c(C#N)c1 | 8 | 10 | -14 | -6 | 4 | 6 | · | ·
N#C/C(C(=O)Nc1ccc(Cl)cc1)=C(/S)Nc1ccccc1 | 27 | -8 | -15 | -4 | -24 | 46* | 4 | 24*
COc1ccc(C(=O)CCC(=O)NC2=NCCS2)cc1 | 12 | -3 | -2 | -1 | -3 | 1 | · | ·
Cc1ccc(N(C(=O)c2nsc(Cl)c2Cl)C(C(=O)NC2CCCC2)c2ccc(O)cc2)cc1C (stereo unspecified) | 88* | -5 | -2 | -6 | 5 | 10 | · | ·
O=C(NN=Cc1cc(=O)[nH]c(=O)[nH]1)c1ccncc1 | 17 | -5 | -6 | 0 | 4 | · | · | ·
CC[n+]1ccc(/C=C2\Sc3ccccc3N2CCCS(=O)(=O)[O-])c2ccccc21 | 16 | 1 | -16 | 0 | 3 | 17* | 8 | 9
COCCN1CC(CNC(=O)c2cc(COc3ccc(C)c(C)c3)on2)CC1=O (stereo unspecified) | -7 | 3 | -1 | 0 | -14 | 17* | 7 | 11
CC(=O)Oc1ccc(/C=C2/Oc3ccccc3C2=O)cc1 | -18 | 7 | -3 | 7 | -47 | 28* | 66* | 21
COc1cccc(C(=O)Nc2ccc(-c3nnc(-c4ccco4)o3)cc2)c1 | -6 | -7 | -5 | 0 | -9 | 22* | 9 | 23*
Cc1cc(C(=O)N2CCCC(C(=O)c3ccc4ccccc4c3)C2)nn1C (stereo unspecified) | 12 | -4 | 6 | -3 | -1 | 2 | · | ·

Screens as filed in PubChem BioAssay.
